Results filed as inconclusive are left out. A number with no mark means an inactive call. Activity calls are given as the source filed them. Calls come from the whole dose curve; as a rule, active = well fitted inhibition curve with a large enough effect; inconclusive = small, poorly fitted or top-dose-only effect; inactive = flat fitted curve, though single readings scatter.
Test system: CP335
Test: qHTS profiling for inhibitors of Plasmodium falciparum proliferation (AID 504749); note: nearly all actives have a fitted effect of over 60% in size;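 for activity, negative = inhibition: 0% = DMSO vehicle and full inhibition = artemisinin control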
Details: P. falciparum in erythrocytes, SYBR Green DNA, 72 h; series mostly up to 28.7 µM; activity, negative = inhibition: at the top concentration
Summary of the method: (§1)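 Quantitative HTS: compounds pinned into medium, infected erythrocytes added (0.3% parasitemia, 2.5% hematocrit), 72 h culture at 37 C under 5% CO2. Saponin/Triton lysis with SYBR Green I, overnight RT, then fluorescence read.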
Potency is the fitted concentration of half-maximal effect.

| SMILES | activity, negative = inhibition | Potency |
| --- | --- | --- |
| COc1ccccc1N1CCN(CCCC(=O)c2ccc(F)cc2)CC1 | -16.7% |  |
| Cn1cc(NC(=O)c2cc(NC(=O)c3cc(NC=O)cn3C)cn2C)cc1C(=O)NCCC(=N)N |  | 8.49 µM (active) |
| CCCCCc1ccc(C)cc1O | 3.19% |  |
| CC[C@H]1OC(=O)[C@H](C)[C@@H](O[C@H]2C[C@@](C)(OC)[C@@H](O)[C@H](C)O2)[C@H](C)[C@@H](O[C@@H]2O[C@H](C)C[C@H](N(C)C)[C@H]2O)[C@](C)(O)C[C@@H](C)CN(C)[C@H](C)[C@@H](O)[C@]1(C)O |  | 5.36 µM (active) |
| CCCCCCCCCCCCCCCCOCCOCCOCCOCCOCCOCCOCCOCCOCCOCCOCCOCCOCCOCCOCCOCCOCCOCCOCCOCCO | -27.1% |  |
| C=CCN1CCCC1CNC(=O)c1cc(S(N)(=O)=O)cc(OC)c1OC (stereo unspecified) | 5.74% |  |
| CC(=O)c1ccc2c(c1)N(CCCN1CCN(CCO)CC1)c1ccccc1S2 |  | 12 µM (active) |
| CN(C)CCOc1ccc(/C(=C(/CCCl)c2ccccc2)c2ccccc2)cc1 | -3.57% |  |
| CN(C)c1ccc(C(=C2C=CC(=[N+](C)C)C=C2)c2c(O)c(S(=O)(=O)[O-])cc3cc(S(=O)(=O)O)ccc23)cc1 | 4.15% |  |
| COC(=O)CCC[N+](C)(C)C | 9.02% |  |
| CC(C)=CCC/C(C)=C/C=C/C(C)=C/C=C/C(C)=C/C=C/C=C(C)/C=C/C=C(C)/C=C/C=C(\C)CCC=C(C)C | -6.53% |  |
| C/C(=C\C(=O)OCCCCCCCCC(=O)O)C[C@@H]1OC[C@H](C[C@@H]2O[C@H]2[C@@H](C)[C@H](C)O)[C@@H](O)[C@H]1O |  | 0.151 µM (active) |
| C=CC[N+]1([C@H]2C[C@H]3[C@@H]4CC[C@H]5C[C@H](O)[C@@H](N6CCOCC6)C[C@]5(C)[C@H]4CC[C@]3(C)[C@H]2OC(C)=O)CCCC1 |  | 12 µM (active) |
| C#C[C@]1(O)CC[C@@H]2[C@H]3CCC4=CC(=O)CC[C@H]4[C@H]3C(=C)C[C@@]21CC | -40.3% |  |
| CC(C)C1=CC2=CC[C@@H]3[C@](C)(CCC[C@@]3(C)C(=O)O)[C@H]2CC1 | 2.14% |  |
| Cn1c(=O)c2c(ncn2CCOC(=O)C(C)(C)Oc2ccc(Cl)cc2)n(C)c1=O | 6.66% |  |
| CC(C)NCC(O)COc1ccccc1-n1cccc1 (stereo unspecified) | -0.288% |  |
| O=C(CCCN1CCN2CCCC2C1)c1ccc(F)cc1 (stereo unspecified) | -6.28% |  |
| COc1ccc2nc(NC(=O)Nc3ccccc3)sc2c1 | -12.2% |  |
| Cc1cc(C(=O)NCCc2ccc(S(=O)(=O)NC(=O)NN3CCCCCC3)cc2)no1 | -1.44% |  |
| CC(=O)[O][Al][O]C(C)=O | -2.33% |  |
| OCCOCCOCCO | 0.687% |  |
| O=C(OCc1ccccc1)c1ccc(O)cc1 | -1.84% |  |
| CC(/C=C/C=C(\C)C(=O)O[C@@H]1O[C@H](CO[C@@H]2O[C@H](CO)[C@@H](O)[C@H](O)[C@H]2O)[C@@H](O)[C@H](O)[C@H]1O)=C\C=C\C=C(C)\C=C\C=C(/C)C(=O)O[C@@H]1O[C@H](CO[C@@H]2O[C@H](CO)[C@@H](O)[C@H](O)[C@H]2O)[C@@H](O)[C@H](O)[C@H]1O | -1.69% |  |
| O.O.O.O.O.O.O.O=S(=O)([O-])[O-].[Co+2] |  | 6.75 µM (active) |
| CN(C)CCCSc1ccccc1NC(=O)/C=C/c1ccccc1 | -20% |  |
| O=P(O)(O)OP(=O)(O)O | 0.178% |  |
| CCSc1ccc2c(c1)N(CCCN1CCN(C)CC1)c1ccccc1S2 | -2.36% [at 12.8 µM] |  |
| CCCCCCCCCCCCCCCCCC(=O)OC[C@@H](O)[C@H]1OC[C@H](O)[C@H]1O | 10.5% |  |

Test system: DFO2036
Test: as above
Details: P. falciparum in erythrocytes, SYBR Green DNA, 72 h; series mostly up to 28.7 µM; activity, negative = inhibition: at the top concentration
Summary of the method: as §1

| SMILES | activity, negative = inhibition | Potency |
| --- | --- | --- |
| COc1ccccc1N1CCN(CCCC(=O)c2ccc(F)cc2)CC1 | -1.01% |  |
| CCCCCc1ccc(C)cc1O | 8.03% |  |
| CC[C@H]1OC(=O)[C@H](C)[C@@H](O[C@H]2C[C@@](C)(OC)[C@@H](O)[C@H](C)O2)[C@H](C)[C@@H](O[C@@H]2O[C@H](C)C[C@H](N(C)C)[C@H]2O)[C@](C)(O)C[C@@H](C)CN(C)[C@H](C)[C@@H](O)[C@]1(C)O |  | 5.01 µM (active) |
| CN(C)CCOc1ccc(/C(=C(/CCCl)c2ccccc2)c2ccccc2)cc1 | 9.43% |  |
| C[C@]12CCC(=O)C[C@@H]1CC[C@@H]1[C@@H]2CC[C@]2(C)C=CC[C@@H]12 | -2.27% |  |
| Cc1ccc(S(=O)(=O)O)cc1C | 6.5% |  |
| NCC[C@H](O)C(=O)N[C@@H]1C[C@H](N)[C@@H](O[C@H]2O[C@H](CN)[C@@H](O)[C@H](O)[C@H]2O)[C@H](O)[C@H]1O[C@H]1O[C@H](CO)[C@@H](O)[C@H](N)[C@H]1O | 3.14% |  |
| CN(C)c1ccc(C(=C2C=CC(=[N+](C)C)C=C2)c2c(O)c(S(=O)(=O)[O-])cc3cc(S(=O)(=O)O)ccc23)cc1 | -20.2% |  |
| COC(=O)CCC[N+](C)(C)C | 9.61% |  |
| CC(C)=CCC/C(C)=C/C=C/C(C)=C/C=C/C(C)=C/C=C/C=C(C)/C=C/C=C(C)/C=C/C=C(\C)CCC=C(C)C | -4.25% |  |
| C#C[C@]1(O)CC[C@@H]2[C@H]3CCC4=CC(=O)CC[C@H]4[C@H]3C(=C)C[C@@]21CC | -23.6% |  |
| CC(C)C1=CC2=CC[C@@H]3[C@](C)(CCC[C@@]3(C)C(=O)O)[C@H]2CC1 | 2.38% |  |
| O=C(CCCN1CCC(C(=O)c2ccc(F)cc2)CC1)c1ccc(F)cc1 | -12.2% |  |
| CC(C)NCC(O)COc1ccccc1-n1cccc1 (stereo unspecified) | 9.56% |  |
| O=C(CCCN1CCN2CCCC2C1)c1ccc(F)cc1 (stereo unspecified) | -23.1% |  |
| Cc1ncc(C[n+]2csc(CCO)c2C)c(N)n1 | 10.5% [at 12.8 µM] |  |

| SMILES | activity, negative = inhibition | Potency |
| --- | --- | --- |
| COc1ccc2nc(NC(=O)Nc3ccccc3)sc2c1 | 2.61% |  |
| Cc1cc(C(=O)NCCc2ccc(S(=O)(=O)NC(=O)NN3CCCCCC3)cc2)no1 | 8.63% |  |
| N=C(N)c1ccc(/C=C/c2ccc(C(=N)N)cc2O)cc1 |  | 1.12 µM (active) |
| Cc1c(C)c2c(c(C)c1OC(=O)CCC(=O)O)CC[C@@](C)(CCC[C@H](C)CCC[C@H](C)CCCC(C)C)O2 | 2.79% |  |
| CC(=O)[O][Al][O]C(C)=O | 10.8% |  |
| CC1CC(OC(=O)C(O)c2ccccc2)CC(C)(C)C1 (stereo unspecified) | 1.52% |  |
| C=CC[C@@H]1/C=C(\C)C[C@H](C)C[C@H](OC)[C@H]2O[C@@](O)(C(=O)C(=O)N3CCCC[C@H]3C(=O)O[C@H](/C(C)=C/[C@@H]3CC[C@@H](O)[C@H](OC)C3)[C@H](C)[C@@H](O)CC1=O)[C@H](C)C[C@@H]2OC |  | 1 µM (active) |
| OCCOCCOCCO | 7.66% |  |
| O=C(OCc1ccccc1)c1ccc(O)cc1 | 17.3% |  |
| CC(/C=C/C=C(\C)C(=O)O[C@@H]1O[C@H](CO[C@@H]2O[C@H](CO)[C@@H](O)[C@H](O)[C@H]2O)[C@@H](O)[C@H](O)[C@H]1O)=C\C=C\C=C(C)\C=C\C=C(/C)C(=O)O[C@@H]1O[C@H](CO[C@@H]2O[C@H](CO)[C@@H](O)[C@H](O)[C@H]2O)[C@@H](O)[C@H](O)[C@H]1O | 15.2% |  |
| COC(=O)[C@@H](N)CS | 0.67% |  |
| O.O.O.O.O.O.O.O=S(=O)([O-])[O-].[Co+2] |  | 11.2 µM (active) |
| CN(C)CCCSc1ccccc1NC(=O)/C=C/c1ccccc1 | -15.8% |  |
| O=P(O)(O)OP(=O)(O)O | -24% |  |
| CCSc1ccc2c(c1)N(CCCN1CCN(C)CC1)c1ccccc1S2 | 9.32% [at 12.8 µM] |  |
| CCCCCCCCCCCCCCCCCC(=O)OC[C@@H](O)[C@H]1OC[C@H](O)[C@H]1O | -7.3% |  |
